# Measurements published in PubChem BioAssay (Tox21).
# A number with no mark means an inactive call. Records with an inconclusive call do not appear. Where a call stands in place of a potency, no number is given. Calls of active or inactive are those of the source. The call rests on the fitted dose curve; in most records, active means well fitted curve in the direction sought with a large enough effect in the repeat runs; inconclusive means weak or mixed curves; inactive means no such curve, though single readings can be large; an effect the other way counts as inactive or inconclusive.
# Experiments:
# [1] = Human pregnane X receptor (PXR) small molecule agonists, qHTS cell viability counter screen (AID 1346977); further: nearly all actives have a fitted effect of over 50% in size
# Outline: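 HepG2 cells stably carrying the PXR-Luc reporter are cultured with 5% charcoal-stripped FBS and treated with compounds for 24hr. CellTiter-Fluor is added at 23hr and fluorescence is read after 1hr.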
# [2] = Caspase-3/7 induction in HepG2 cells by small molecules, qHTS assay (AID 1346978); further: nearly all actives have a fitted effect of over 15% in size
# Outline: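 Wild-type HepG2 cells (2,000/well) were settled 5 h at 37 C, 5% CO2, then exposed to compounds in DMSO for 17 h. Caspase-3/7 activity was read by luminescence 30 min after adding Caspase-Glo 3/7 reagent at room temperature.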
# [3] = Caspase-3/7 induction in CHO-K1 cells by small molecules, qHTS cell viability counter screen (AID 1346979); further: nearly all actives have a fitted effect of over 35% in size
# Outline: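 Seeding: 1,500 CHO-K1 cells/well. Rest: 5hr, 37C. Treatment: compounds in DMSO, 16hr. Read: CellTiter-Fluor, 1hr, fluorescence.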
# [4] = Caspase-3/7 induction in CHO-K1 cells by small molecules, qHTS assay (AID 1346980); further: nearly all actives have a fitted effect of over 15% in size
# Outline: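 Wild-type cells were seeded at 1,500 per well and settled 5 hr at 37 C, 5% CO2, then exposed to DMSO-dissolved compounds for 17 hr. Caspase-Glo 3/7 reagent was added, and luminescence was read after 30min at room temperature.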
# [5] = Caspase-3/7 induction in HepG2 cells by small molecules, qHTS cell viability counter screen (AID 1346981); further: series mostly up to about 92 µM; nearly all actives have a fitted effect of over 30% in size
# Outline: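 Fluorescence read-out of live-cell protease activity (CellTiter-Fluor) after 1 hr with reagent. This was measured in the same wells as the caspase-3/7 luminescence, on HepG2 cells exposed to DMSO-dissolved compounds for 16 hr at 37 C.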
# [6] = target: Nuclear receptor subfamily 1 group I member 2 (Homo sapiens) (UniProt O75469); experiment: Human pregnane X receptor (PXR) small molecule agonists, qHTS assay (AID 1346982); further: nearly all actives have a fitted effect of over 35% in size; further: potency means the concentration at half of the fitted maximal effect
# Chain of Nuclear receptor subfamily 1 group I member 2 (Homo sapiens) (O75469 whole entry, looked up): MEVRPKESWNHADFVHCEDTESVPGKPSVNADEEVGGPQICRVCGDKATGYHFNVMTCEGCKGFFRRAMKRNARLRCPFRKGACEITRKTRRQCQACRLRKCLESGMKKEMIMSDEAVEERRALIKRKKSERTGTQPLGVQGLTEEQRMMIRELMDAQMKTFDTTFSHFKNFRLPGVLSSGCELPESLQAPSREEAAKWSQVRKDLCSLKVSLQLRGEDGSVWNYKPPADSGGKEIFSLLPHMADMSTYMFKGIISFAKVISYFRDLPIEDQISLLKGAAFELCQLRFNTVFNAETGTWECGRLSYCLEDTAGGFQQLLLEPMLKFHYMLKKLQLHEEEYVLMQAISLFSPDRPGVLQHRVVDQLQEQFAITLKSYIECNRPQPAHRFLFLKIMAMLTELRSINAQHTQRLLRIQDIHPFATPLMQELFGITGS
# Outline: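 HepG2 PXR-Luc reporter line, 5% charcoal-stripped FBS; 5 hr pre-incubation, compound (DMSO) 24 hr at 37 C/5% CO2; ONE-Glo 30 min RT; luminescence read-out.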
# [7] = target: Cytochrome P450 2D6 (Homo sapiens) (UniProt P10635); experiment: Cytochrome P450 Family 2 Subfamily D Member 6 (CYP2D6) small molecule antagonists: luciferase reporter qHTS assay (AID 1671196); further: nearly all actives have a fitted effect of over 50% in size; further: potency means the concentration at half of the fitted maximal effect
# Chain of Cytochrome P450 2D6 (Homo sapiens) (P10635 whole entry, looked up): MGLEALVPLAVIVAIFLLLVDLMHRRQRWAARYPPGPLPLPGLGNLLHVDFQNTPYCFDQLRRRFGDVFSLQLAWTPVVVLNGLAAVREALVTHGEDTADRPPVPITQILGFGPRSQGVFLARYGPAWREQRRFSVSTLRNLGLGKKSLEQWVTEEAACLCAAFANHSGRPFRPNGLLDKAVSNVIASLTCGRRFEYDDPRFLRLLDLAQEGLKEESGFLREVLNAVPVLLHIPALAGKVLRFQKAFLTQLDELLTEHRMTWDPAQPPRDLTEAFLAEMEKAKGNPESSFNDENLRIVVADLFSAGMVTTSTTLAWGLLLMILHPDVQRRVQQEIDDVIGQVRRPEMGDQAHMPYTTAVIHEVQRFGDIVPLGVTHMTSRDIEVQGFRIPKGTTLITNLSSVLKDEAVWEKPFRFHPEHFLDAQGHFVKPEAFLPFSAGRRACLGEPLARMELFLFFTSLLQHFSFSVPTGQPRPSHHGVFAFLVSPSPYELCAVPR
# Outline: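 Luminogenic proluciferin substrate, CYP2D6 enzyme; 10 min RT preincubation with compound, NADPH regeneration system added, 1 h RT. Stop/detection reagent, 20 min RT, luminescence read (RLU). Signal proportional to CYP activity.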
# [8] = target: Cytochrome P450 2C19 (Homo sapiens) (UniProt P33261); experiment: Cytochrome P450 Family 2 Subfamily C Member 19 (CYP2C19) small molecule antagonists: luciferase reporter qHTS assay (AID 1671197); further: nearly all actives have a fitted effect of over 65% in size; further: potency means the concentration at half of the fitted maximal effect
# Chain of Cytochrome P450 2C19 (Homo sapiens) (P33261 whole entry, looked up): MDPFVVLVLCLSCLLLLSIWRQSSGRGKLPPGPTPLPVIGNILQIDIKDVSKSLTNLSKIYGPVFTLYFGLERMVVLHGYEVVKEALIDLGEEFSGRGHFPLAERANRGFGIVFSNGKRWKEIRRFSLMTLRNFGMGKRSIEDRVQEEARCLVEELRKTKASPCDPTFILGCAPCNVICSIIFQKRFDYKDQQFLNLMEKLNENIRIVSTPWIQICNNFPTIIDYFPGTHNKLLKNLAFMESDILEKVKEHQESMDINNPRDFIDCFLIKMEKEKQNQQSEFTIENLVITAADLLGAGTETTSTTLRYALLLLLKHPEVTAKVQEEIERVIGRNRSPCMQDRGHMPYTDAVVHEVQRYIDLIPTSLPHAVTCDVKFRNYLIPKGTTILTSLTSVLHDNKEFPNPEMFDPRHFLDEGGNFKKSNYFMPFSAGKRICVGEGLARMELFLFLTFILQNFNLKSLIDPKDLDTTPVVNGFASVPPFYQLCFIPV
# Outline: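 Light output is proportional to CYP2C19 activity: proluciferin substrate is converted to luciferin, then detected by a luciferin detection reagent that also stops the 1 h, 37C NADPH-driven reaction. Ketoconazole serves as positive control.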
# [9] = target: Cytochrome P450 2C9 (Homo sapiens) (UniProt P11712); experiment: Cytochrome P450 Family 2 Subfamily C Member 9 (CYP2C9) small molecule antagonists: luciferase reporter qHTS assay (AID 1671198); further: nearly all actives have a fitted effect of over 50% in size; further: potency means the concentration at half of the fitted maximal effect
# Chain of Cytochrome P450 2C9 (Homo sapiens) (P11712 whole entry, looked up): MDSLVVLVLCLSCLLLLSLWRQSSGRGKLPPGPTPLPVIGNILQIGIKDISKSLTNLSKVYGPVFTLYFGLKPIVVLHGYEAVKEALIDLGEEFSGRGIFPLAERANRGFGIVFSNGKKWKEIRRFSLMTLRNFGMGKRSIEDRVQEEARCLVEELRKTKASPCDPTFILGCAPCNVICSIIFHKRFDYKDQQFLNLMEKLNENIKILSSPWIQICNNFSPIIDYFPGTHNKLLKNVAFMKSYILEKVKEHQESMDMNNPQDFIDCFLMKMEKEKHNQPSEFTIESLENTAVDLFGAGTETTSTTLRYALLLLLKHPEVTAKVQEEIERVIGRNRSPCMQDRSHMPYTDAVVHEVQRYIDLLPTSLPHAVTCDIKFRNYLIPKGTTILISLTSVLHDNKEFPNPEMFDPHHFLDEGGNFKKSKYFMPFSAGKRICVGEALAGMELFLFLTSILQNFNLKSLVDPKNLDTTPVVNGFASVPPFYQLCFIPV
# Outline: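 CYP2C9 activity was measured with a P450-Glo proluciferin substrate. Enzyme–substrate mix was held with compound for 10 min at room temperature, then NADPH regeneration solution was added for 1 h at 37C. Luciferin product was read as luminescence.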
# [10] = target: Cytochrome P450 1A2 (Homo sapiens) (UniProt P05177); experiment: Cytochrome P450 Family 1 Subfamily A Member 2 (CYP1A2) small molecule antagonists: luciferase reporter qHTS assay (AID 1671199); further: nearly all actives have a fitted effect of over 50% in size; further: potency means the concentration at half of the fitted maximal effect
# Chain of Cytochrome P450 1A2 (Homo sapiens) (P05177 whole entry, looked up): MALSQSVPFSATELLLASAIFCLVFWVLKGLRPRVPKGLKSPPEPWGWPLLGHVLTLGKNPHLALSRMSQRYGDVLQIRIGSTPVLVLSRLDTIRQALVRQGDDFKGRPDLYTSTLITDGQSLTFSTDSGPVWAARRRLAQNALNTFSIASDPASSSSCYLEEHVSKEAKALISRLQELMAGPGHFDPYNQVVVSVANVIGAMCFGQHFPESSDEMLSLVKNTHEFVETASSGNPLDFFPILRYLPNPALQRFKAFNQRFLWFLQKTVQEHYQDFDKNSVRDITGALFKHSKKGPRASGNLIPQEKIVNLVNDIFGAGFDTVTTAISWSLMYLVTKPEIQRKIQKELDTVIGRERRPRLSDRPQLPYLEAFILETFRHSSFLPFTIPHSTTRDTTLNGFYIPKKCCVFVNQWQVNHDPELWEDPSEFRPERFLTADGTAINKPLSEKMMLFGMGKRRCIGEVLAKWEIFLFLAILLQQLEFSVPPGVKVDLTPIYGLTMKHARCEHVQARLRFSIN
# Outline: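 Luminescence readout (relative luminescence units) after luciferin detection reagent, 20 min RT. Preceded by 1 h room-temperature CYP1A2 reaction with NADPH regeneration solution following 10 min compound preincubation with enzyme and proluciferin substrate. Furafylline positive control.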
# [11] = target: Cytochrome P450 3A4 (Homo sapiens) (UniProt P08684); experiment: Cytochrome P450 Family 3 Subfamily A Member 4 (CYP3A4) small molecule antagonists: luciferase reporter qHTS assay (AID 1671201); further: nearly all actives have a fitted effect of over 50% in size; further: potency means the concentration at half of the fitted maximal effect
# Chain of Cytochrome P450 3A4 (Homo sapiens) (P08684 whole entry, looked up): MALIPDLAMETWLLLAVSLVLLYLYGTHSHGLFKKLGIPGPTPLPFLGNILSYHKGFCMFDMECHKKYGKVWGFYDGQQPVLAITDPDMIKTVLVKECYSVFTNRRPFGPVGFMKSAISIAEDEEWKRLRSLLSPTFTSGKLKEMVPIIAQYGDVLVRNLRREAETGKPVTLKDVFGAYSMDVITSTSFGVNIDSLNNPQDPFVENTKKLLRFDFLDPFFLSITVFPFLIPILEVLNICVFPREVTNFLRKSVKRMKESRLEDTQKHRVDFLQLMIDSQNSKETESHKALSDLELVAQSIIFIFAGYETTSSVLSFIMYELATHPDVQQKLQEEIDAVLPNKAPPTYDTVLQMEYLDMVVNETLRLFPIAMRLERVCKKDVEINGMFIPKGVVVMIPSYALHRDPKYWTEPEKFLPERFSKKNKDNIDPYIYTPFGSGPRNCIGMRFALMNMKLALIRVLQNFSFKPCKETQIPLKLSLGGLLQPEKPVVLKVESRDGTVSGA
# Outline: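 Enzyme and proluciferin substrate are mixed with test chemicals for 10 min, then NADPH regeneration system drives turnover for 1 h at room temperature. A detection reagent halts the reaction; luminescence after 20 min gives relative activity.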
# [12] = target: Voltage-gated inwardly rectifying potassium channel KCNH2 (Homo sapiens) (UniProt Q12809); experiment: Human Ether-a-go-go-Related Gene (hERG) channel small molecule antagonists: fluorescence cell-based qHTS assay (AID 1671200)
# Chain of Voltage-gated inwardly rectifying potassium channel KCNH2 (Homo sapiens) (Q12809 whole entry, looked up): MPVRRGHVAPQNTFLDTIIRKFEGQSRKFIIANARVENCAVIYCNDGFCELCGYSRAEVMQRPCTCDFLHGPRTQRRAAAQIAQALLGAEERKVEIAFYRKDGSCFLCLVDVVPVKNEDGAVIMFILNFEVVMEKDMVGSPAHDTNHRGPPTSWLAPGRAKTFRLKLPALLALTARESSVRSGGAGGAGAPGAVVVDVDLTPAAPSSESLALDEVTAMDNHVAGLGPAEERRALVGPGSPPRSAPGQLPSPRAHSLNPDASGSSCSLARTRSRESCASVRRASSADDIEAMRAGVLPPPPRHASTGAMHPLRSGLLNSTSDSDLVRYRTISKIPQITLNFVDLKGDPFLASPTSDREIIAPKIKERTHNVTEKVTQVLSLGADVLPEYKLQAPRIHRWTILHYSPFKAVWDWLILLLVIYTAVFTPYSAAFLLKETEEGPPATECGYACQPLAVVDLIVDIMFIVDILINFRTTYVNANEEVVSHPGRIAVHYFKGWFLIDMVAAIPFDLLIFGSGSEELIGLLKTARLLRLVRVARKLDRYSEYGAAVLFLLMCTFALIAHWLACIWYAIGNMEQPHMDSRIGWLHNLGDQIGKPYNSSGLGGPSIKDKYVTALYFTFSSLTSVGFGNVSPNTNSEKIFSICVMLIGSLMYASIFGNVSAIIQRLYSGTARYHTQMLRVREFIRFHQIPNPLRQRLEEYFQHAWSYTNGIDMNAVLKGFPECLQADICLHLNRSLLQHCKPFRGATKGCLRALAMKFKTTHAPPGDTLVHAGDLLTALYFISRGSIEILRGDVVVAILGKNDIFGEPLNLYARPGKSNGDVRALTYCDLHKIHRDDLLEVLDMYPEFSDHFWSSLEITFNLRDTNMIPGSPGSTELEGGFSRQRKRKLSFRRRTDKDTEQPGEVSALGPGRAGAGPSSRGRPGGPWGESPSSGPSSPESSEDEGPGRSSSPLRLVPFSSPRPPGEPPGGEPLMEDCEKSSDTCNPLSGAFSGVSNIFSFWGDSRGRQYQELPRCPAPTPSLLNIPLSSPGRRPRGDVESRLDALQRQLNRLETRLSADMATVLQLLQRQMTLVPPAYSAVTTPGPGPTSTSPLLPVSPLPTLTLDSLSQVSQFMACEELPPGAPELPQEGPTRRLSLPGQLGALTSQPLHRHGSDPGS
# Outline: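 First, 1000 cells per well are seeded and cultured overnight at 37 C. Next, FluxOR II dye is loaded for 1 h at room temperature, protected from light. After 10 more minutes, stimulus is added and fluorescence is read.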
# [13] = target: Nuclear receptor subfamily 1 group I member 2 (Rattus norvegicus) (UniProt Q9R1A7); experiment: Rat pregnane X receptor (rPXR) activation by small molecules, qHTS assay (AID 1346983); details: rPXR luciferase reporter cells, One-Glo luminescence, 24 h; active compounds read high; further: nearly all actives have a fitted effect of over 20% in size
# Chain of Nuclear receptor subfamily 1 group I member 2 (Rattus norvegicus) (Q9R1A7 whole entry, looked up): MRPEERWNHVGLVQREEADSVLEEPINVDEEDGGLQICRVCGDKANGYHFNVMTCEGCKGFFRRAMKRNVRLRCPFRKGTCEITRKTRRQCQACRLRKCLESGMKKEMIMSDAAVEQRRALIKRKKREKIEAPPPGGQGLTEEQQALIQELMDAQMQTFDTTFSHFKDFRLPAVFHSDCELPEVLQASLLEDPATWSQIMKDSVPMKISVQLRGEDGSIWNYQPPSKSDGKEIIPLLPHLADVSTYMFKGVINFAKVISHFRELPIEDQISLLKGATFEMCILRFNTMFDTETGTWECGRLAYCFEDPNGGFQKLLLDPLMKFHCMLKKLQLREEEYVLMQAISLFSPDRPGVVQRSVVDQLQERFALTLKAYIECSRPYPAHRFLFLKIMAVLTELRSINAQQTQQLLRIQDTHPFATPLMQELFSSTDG
# Outline: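 Cell-based rPXR luciferase reporter assay, 2,000 cells per well, rested 5hr at 37 C before compound addition in DMSO, then 24 hr at 37 C. One-Glo reagent was added and luminescence read after 30 min at room temperature.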
# [14] = target: Nuclear receptor subfamily 1 group I member 2 (Homo sapiens) (UniProt O75469); experiment: CYP3A4 induction through human pregnane X receptor (PXR) by small molecules, qHTS assay (AID 1346984); further: nearly all actives have a fitted effect of over 40% in size
# Outline: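 HepG2-derived DPX-2 line carrying PXR plus a CYP3A4-promoter luciferase reporter; cells plated 5 hr, compound-exposed 24 hr at 37C. CYP3A4 activity probed with 3uM (final) Luciferin-IPA for 3hr, then luciferase read after One-Glo.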
# [15] = target: Nuclear receptor subfamily 1 group I member 2 (Homo sapiens) (UniProt O75469); experiment: Human pregnane X receptor (PXR) activation by small molecules, qHTS assay (AID 1346985); further: nearly all actives have a fitted effect of over 40% in size
# Outline: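 DPX-2 cells (HepG2 co-transfected with a PXR response element and a CYP3A4-promoter luciferase construct) were seeded at 2,000 per well, rested 5 hr at 37C, then exposed to DMSO-dissolved compounds for 24 hr. Activation was read as luciferase luminescence.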
SMILES,Potency [1],Potency [2],Potency [3],outcome [4],Potency [5],Potency [6],Potency [7],Potency [8],Potency [9],Potency [10],Potency [11],Potency [12],max activation [13],Potency [14],Potency [15]
CCCCNC1CC(C)(C)NC(C)(C)C1,inactive,inactive,inactive,inactive,inactive,inactive,28.3 µM (active),inactive,inactive,inactive,inactive,,,,
CNC(=O)[C@H]1O[C@@H](n2cnc3c(NCc4cc(Cl)ccc4OCc4cc(C)no4)ncnc32)[C@H](O)[C@@H]1N,inactive,inactive,inactive,inactive,inactive,inactive,inactive,inactive,,inactive,,inactive,,,
Oc1ccccc1-c1nnco1,inactive,inactive,inactive,inactive,inactive,inactive,inactive,inactive,inactive,,inactive,inactive,,,
BrCCCCCBr,inactive,inactive,inactive,inactive,inactive,inactive,inactive,inactive,inactive,,inactive,inactive,,,
CC(C)CC(=O)O,inactive,inactive,inactive,inactive,inactive,,,,,,,,,,
Cc1cc(Cl)c(C)cc1Cl,inactive,inactive,inactive,inactive,inactive,inactive,inactive,inactive,inactive,,inactive,inactive,,,
C[C@@H](O)[C@H]1C(=O)N2C(C(=O)O)=C(SCCN=CN)C[C@H]12,inactive,inactive,inactive,inactive,inactive,inactive,inactive,,,inactive,inactive,inactive,-4.86%,inactive,inactive
O=C(/N=N/C(=O)OCc1ccccc1)OCc1ccccc1,inactive,inactive,inactive,inactive,inactive,30.6 µM (active),inactive,1.78 µM (active),14.2 µM (active),17.8 µM (active),39.9 µM (active),,,,
Brc1ccc(-c2ccccc2)cc1,inactive,inactive,inactive,inactive,inactive,inactive,inactive,inactive,,,,,,,
CN=C(NC#N)Nc1ccc(C2=NNC(=O)CC2C)cc1 (stereo not given),inactive,inactive,inactive,inactive,inactive,,inactive,inactive,inactive,inactive,,inactive,,,
CCCCOCCOC(=O)COc1nc(Cl)c(Cl)cc1Cl,inactive,inactive,inactive,inactive,inactive,,,31.7 µM (active),inactive,39.9 µM (active),inactive,,,,
